These results are taken from PubChem BioAssay (NCATS).

Several values for one entry are separate records, joined by “and”; a condition that tells them apart may be missing. Identical values can stand only once. Results filed as inconclusive are left out. Where a call stands in place of a potency, no number is given. Activity calls are given as the source filed them. Calls follow the shape of the dose curve; as a rule, active = well fitted curve in the direction sought with a large enough effect; inconclusive = small, poorly fitted or top-dose-only effect, or another doubt; inactive = no such curve, though single readings can be large; an effect the other way counts as inactive or inconclusive.

The first assay in a line: qHTS of pediatric cancer cell lines to identify multiple opportunities for drug repurposing: Primary screen for NB-EBc1 cells (AID 1347095). Also: potency is read from the fitted curve at half-maximal effect. As to conditions: NB-EBc1 neuroblastoma viability, CellTiter-Glo luminescence, 48 h; series mostly up to 46 µM. The essentials:
(§1)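 ATP-based luminescence (CellTiter-Glo) quantifies viability after a 48-hour exposure. Compounds are dosed across 8 or 11 final concentrations; DMSO and 2.3 µM bortezomib serve as controls.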
A general note: Quantitative high-throughput screening tests each substance at several concentrations.
Take `Cc1cccc(C#Cc2ccccc2)n1`: the Potency entry is “inactive”.
The same measure, in the same setting: as for `O=Nc1c(-c2c(O)[nH]c3cc(Br)ccc23)[nH]c2ccccc12`, the figure is 8.33 µM (active); as for `COc1cc2c(N3CCN(C(=O)Nc4ccc(OC(C)C)cc4)CC3)ncnc2cc1OCCCN1CCCCC1`, “inactive”; as for `CCOC(=O)C(C)Oc1cccc2c(=O)n(CC(=O)Nc3ccc4c(c3)OCCO4)ccc12` (centres undefined), “inactive”.
On the same count and under the same terms, as for `CC[C@]1(O)C[C@H]2CN(CCc3c([nH]c4ccccc34)[C@@](C(=O)OC)(c3cc4c(cc3OC)N(C=O)[C@H]3[C@@](O)(C(=O)OC)[C@H](OC(C)=O)[C@]5(CC)C=CCN6CC[C@]43[C@@H]65)C2)C1`, the figure is 9.3 nM (active) and 237 nM (active); as for `O=C(CS(=O)Cc1ccco1)NCC=CCOc1cc(CN2CCCCC2)ccn1` (centres undefined), “inactive”.
The same measure, in the same setting: as for `O=C(O)c1cccc(-c2noc(-c3ccccc3F)n2)c1`, the entry is “inactive”; as for `Cc1cccc(CN2CCN(C(c3ccccc3)c3ccc(Cl)cc3)CC2)c1` (centres undefined), 18.7 µM (active).
`O=C(O)CCNC(=O)c1ccc(N=Nc2ccc(O)c(C(=O)O)c2)cc1`: the Potency result was “inactive”.
On the same count and under the same terms, under `COc1cc2c(cc1OC)C1CC(=O)C(CC(C)C)CN1CC2` (centres undefined) stands “inactive”; under `COc1c(O)cc2c(c1O)[C@@H]1O[C@H](CO)[C@@H](O)[C@H](O)[C@H]1OC2=O`, “inactive”; under `c1ccc2[nH]c(-c3cscn3)nc2c1`, “inactive”.
The same measure, in the same setting: as for `O=C(NCCO[N+](=O)[O-])c1cccnc1`, the entry is “inactive”.

A short description of the next assay: qHTS of pediatric cancer cell lines to identify multiple opportunities for drug repurposing: Primary screen for U-2 OS cells (AID 1347096). Also: nearly all actives have a fitted effect of over 50% in size. Particulars: U-2 OS viability, CellTiter-Glo luminescence, 48 h; series mostly up to 46 µM. The essentials:
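Cells (500-1,000/well) rested 5 h, then received compounds for 48 h; metabolically active cells were measured by CellTiter-Glo luminescence. Final concentrations spanned up to 46 µM (MIPE, 11-point) or 0.59 nM-46 µM (NPC, 8-point) in primary screens, 11-point in follow-ups.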
`Cc1ncc([N+](=O)[O-])n1CC(C)O` (centres undefined): the Potency result was “inactive”.
In the case of `O=c1oc2cc(O)ccc2s1`, the Potency result is “inactive”.
Same read-out and setting: as for `CCOC(=O)C1=C[C@@H](OC(CC)CC)[C@H](NC(C)=O)[C@@H](N)C1`, the entry is “inactive”; as for `CN(C)C(=O)[C@H](O)[C@H](Cc1ccccc1)NC(=O)c1cc2cc(Cl)ccc2[nH]1`, “inactive”.
The same measure, in the same setting: under `Cc1cccc(-c2[nH]ncc2-c2ccc3ncccc3n2)n1` stands “inactive”; under `Cc1nccn1CC1CCc2c(c3ccccc3n2C)C1=O` (centres undefined), “inactive”.
Still for that read-out and setting: as for `Cc1cc(O)c2c(c1)C(=O)c1cc(O)cc(O)c1C2=O`, the entry is “inactive”.
On to `N=C(N=C(N)N)N1CCOCC1`, for which the Potency result is “inactive”.
Still for that read-out and setting: as for `CCC(C)(Oc1ccc(C2(c3ccc(OC(C)(CC)C(=O)O)cc3)CCCCC2)cc1)C(=O)O` (centres undefined), the entry is “inactive”.
As to `Cc1nc(-c2ccc(OCC(C)C)c(C#N)c2)sc1C(=O)O`, the Potency entry was “inactive”.
Consider `Cn1c(NCCN(CCO)CCCc2ccc([N+](=O)[O-])cc2)cc(=O)n(C)c1=O`, for which the Potency entry is “inactive”.
For `C=C(c1ccc(C(=O)O)cc1)c1cc2c(cc1C)C(C)(C)CCC2(C)C`, the Potency result was “inactive”.
Still for that read-out and setting: as for `Cc1c(OCC(F)(F)F)ccnc1CS(=O)c1nc2ccccc2[nH]1` (centres undefined), the entry is “inactive”.
Regarding `CN(C)[C@@H](CCOc1cccc2ccccc12)c1ccccc1`, the Potency entry is “inactive”.
On the same count and under the same terms, under `O=C1c2c(O)cc(O)cc2OC(c2ccc(O)c(O)c2)C1O` (centres undefined) stands “inactive”; under `C[C@H](Cn1cnc2c(N)ncnc21)OCP(=O)(O)O`, “inactive”; under `O=C(NC(Cc1cc(=O)[nH]c2ccccc12)C(=O)O)c1ccc(Cl)cc1` (centres undefined), “inactive”.
Take `COC1=C(OC)C(=O)C(CCCCCCCCCCO)=C(C)C1=O`: the Potency result was “inactive”.
Same read-out and setting: under `Cc1cccc(C#Cc2ccccc2)n1` stands “inactive”.
Still for that read-out and setting: as for `COc1cc2c(N3CCN(C(=O)Nc4ccc(OC(C)C)cc4)CC3)ncnc2cc1OCCCN1CCCCC1`, the entry is “inactive”; as for `CCOC(=O)C(C)Oc1cccc2c(=O)n(CC(=O)Nc3ccc4c(c3)OCCO4)ccc12` (centres undefined), “inactive”.
With `CNC[C@H](O)c1ccc(O)c(O)c1`, the Potency result was “inactive”.
On to `O=C(CS(=O)Cc1ccco1)NCC=CCOc1cc(CN2CCCCC2)ccn1` (centres undefined), for which the Potency entry was “inactive”.
`O=c1ccc2ccc(O)c(O)c2o1`: the Potency result was “inactive”.
Same read-out and setting: under `O=C(O)c1cccc(-c2noc(-c3ccccc3F)n2)c1` stands “inactive”.
As to `Cc1cccc(CN2CCN(C(c3ccccc3)c3ccc(Cl)cc3)CC2)c1` (centres undefined), the Potency entry was “inactive”.
On the same count and under the same terms, under `O=C(O)CCNC(=O)c1ccc(N=Nc2ccc(O)c(C(=O)O)c2)cc1` stands “inactive”; under `COc1cc2c(cc1OC)C1CC(=O)C(CC(C)C)CN1CC2` (centres undefined), “inactive”.
The same measure, in the same setting: as for `Nc1nc(Cl)nc2c1ncn2[C@H]1C[C@H](O)[C@@H](CO)O1`, the entry is “inactive”.
Same read-out and setting: under `COc1c(O)cc2c(c1O)[C@@H]1O[C@H](CO)[C@@H](O)[C@H](O)[C@H]1OC2=O` stands “inactive”; under `c1ccc2[nH]c(-c3cscn3)nc2c1`, “inactive”.
Take `O=C(NCCO[N+](=O)[O-])c1cccnc1`: the Potency entry was “inactive”.

The next assay is described as follows: qHTS of pediatric cancer cell lines to identify multiple opportunities for drug repurposing: Primary screen for Saos-2 cells (AID 1347097). Also: nearly all actives have a fitted effect of over 40% in size. Also: potency is read from the fitted curve at half-maximal effect. As to conditions: Saos-2 viability, CellTiter-Glo ATP luminescence, 48 h; series mostly up to 46 µM. The essentials:
as §1
On to `CCCOc1ccc2nc(NC(=O)OC)[nH]c2c1`, for which the Potency is 0.0299 µM (active).
Still for that read-out and setting: under `CCc1nc(N)nc(N)c1-c1ccc(Cl)cc1` stands “inactive”; under `Cc1ncc([N+](=O)[O-])n1CC(C)O` (centres undefined), “inactive”; under `CCOC(=O)C1=C[C@@H](OC(CC)CC)[C@H](NC(C)=O)[C@@H](N)C1`, “inactive”.
For the molecule `Cc1cccc(-c2[nH]ncc2-c2ccc3ncccc3n2)n1`, the Potency entry was “inactive”.
Still for that read-out and setting: under `Cc1cc(O)c2c(c1)C(=O)c1cc(O)cc(O)c1C2=O` stands “inactive”; under `N=C(N=C(N)N)N1CCOCC1`, “inactive”; under `Nc1nc(N)c(N=O)c(OCC2CCCCC2)n1`, 18.7 µM (active).
`Cc1nc(-c2ccc(OCC(C)C)c(C#N)c2)sc1C(=O)O`: the Potency entry was “inactive”.
As for `Cn1c(NCCN(CCO)CCCc2ccc([N+](=O)[O-])cc2)cc(=O)n(C)c1=O`, the Potency entry was “inactive”.
Still for that read-out and setting: as for `C=C(c1ccc(C(=O)O)cc1)c1cc2c(cc1C)C(C)(C)CCC2(C)C`, the entry is “inactive”; as for `Cc1c(OCC(F)(F)F)ccnc1CS(=O)c1nc2ccccc2[nH]1` (centres undefined), “inactive”.
On to `S=c1nc[nH]c2nc[nH]c12`, for which the Potency entry was “inactive”.
On the same count and under the same terms, under `CN(C)[C@@H](CCOc1cccc2ccccc12)c1ccccc1` stands 26.4 µM (active); under `C[C@H](Cn1cnc2c(N)ncnc21)OCP(=O)(O)O`, “inactive”; under `O=C(NC(Cc1cc(=O)[nH]c2ccccc12)C(=O)O)c1ccc(Cl)cc1` (centres undefined), “inactive”.
Same read-out and setting: as for `COC1=C(OC)C(=O)C(CCCCCCCCCCO)=C(C)C1=O`, the entry is “inactive”.
Same read-out and setting: under `O=Nc1c(-c2c(O)[nH]c3cc(Br)ccc23)[nH]c2ccccc12` stands 14.8 µM (active); under `CCOC(=O)C(C)Oc1cccc2c(=O)n(CC(=O)Nc3ccc4c(c3)OCCO4)ccc12` (centres undefined), “inactive”.
As for `CC[C@]1(O)C[C@H]2CN(CCc3c([nH]c4ccccc34)[C@@](C(=O)OC)(c3cc4c(cc3OC)N(C=O)[C@H]3[C@@](O)(C(=O)OC)[C@H](OC(C)=O)[C@]5(CC)C=CCN6CC[C@]43[C@@H]65)C2)C1`, the Potency is 0.0235 µM (active).
In the case of `CNC[C@H](O)c1ccc(O)c(O)c1`, the Potency result is “inactive”.
The same measure, in the same setting: under `O=C(CS(=O)Cc1ccco1)NCC=CCOc1cc(CN2CCCCC2)ccn1` (centres undefined) stands “inactive”; under `O=c1ccc2ccc(O)c(O)c2o1`, “inactive”; under `O=C(O)c1cccc(-c2noc(-c3ccccc3F)n2)c1`, “inactive”.
The same measure, in the same setting: as for `O=C(O)CCNC(=O)c1ccc(N=Nc2ccc(O)c(C(=O)O)c2)cc1`, the entry is “inactive”; as for `COc1cc2c(cc1OC)C1CC(=O)C(CC(C)C)CN1CC2` (centres undefined), “inactive”.
The same measure, in the same setting: as for `Nc1nc(Cl)nc2c1ncn2[C@H]1C[C@H](O)[C@@H](CO)O1`, the entry is “inactive”; as for `c1ccc2[nH]c(-c3cscn3)nc2c1`, “inactive”.
With `O=C(NCCO[N+](=O)[O-])c1cccnc1`, the Potency entry was “inactive”.
